Experimental data: PubChem BioAssay (Tox21)
Results filed as inconclusive are left out. Values without a mark were called inactive. The source made the active and inactive calls. Calls come from the whole dose curve.

experiment: qHTS assay for small molecules that induce genotoxicity in human embryonic kidney cells expressing luciferase-tagged ATAD5 - cell viability (AID 651634); conditions: HEK293T ATAD5-luc cells viability, CellTiter-Fluor, 15.5 h; series mostly up to 83.3 µM; activity, negative = cytotoxicity: at the top concentration; note: nearly all actives have a fitted effect of over 25% in size
Text: National Center for Advancing Translational Sciences [NCATS]
NIH Chemical Genomics Center [NCGC]
U.S. Environmental Protection Agency [EPA]
National Institutes of Environmental Health Sciences [NIEHS]
National Toxicology Program [NTP]
U.S. Food and Drug Administration [FDA]
Enhanced Level of Genome Instability Gene 1 (ELG1; human ATAD5) protein levels increase in response to various types of DNA damage. Using a luciferase reporter-gene tagged with ElG1, a cell-based assay [developed by Kyungjae Myung, NHGRI, NIH] was used to measure the induction of ATAD5 in human embryonic kidney cells (HEK293T). So, increase in luciferase activity can be used to identify the compounds that cause genetic stress. In addition to genotoxicity, these cells were also used to test for cytotoxicity by measuring the protease activity within live cells.
Tox21 Assay Protocol Summary:
For cytotoxicity screening, 2,000 cells in 5 uL/well were dispensed into white, solid-bottom 1536-well plates using a Multidrop Combi (Thermo Scientific) dispenser. Following transfer of 23 nL compound or DMSO vehicle by a pin tool, the plates were incubated 15.5 hr at 37C and 5% CO2. 1 ul CellTiter-Fluor reagent (Promega, Madison, WI) was then added to each plate and following 30 min incubation at 37C, fluorescence intensity was quantified on a ViewLux CCD-based plate reader.
% is set by controls: 0 for no effect and ±100 for the full control effect; potency is the fitted concentration of half-maximal effect.

SMILES	activity, negative = cytotoxicity	Potency
CO[C@@]1(NC(=O)CSCC#N)C(=O)N2C(C(=O)O)=C(CSc3nnnn3C)CS[C@@H]21	16.7%	
CCCCCOc1ccc(C2SC(=O)NC2=O)cc1OCC (stereo not given)	13.3%	
Oc1ccccc1F	11.5%	
CN(C)C(=O)NC1(c2ccccc2)CCN(CCC[C@]2(c3ccc(Cl)c(Cl)c3)CCCN(C(=O)c3ccccc3)C2)CC1	-4.94% [at 39.1 µM]	
CCCc1c2oc(C(=O)O)cc(=O)c2cc2c(=O)cc(C(=O)O)n(CC)c12	-6.67%	
O=C1N(c2ccccc2)c2ccccc2C1(Cc1ccncc1)Cc1ccncc1	24.2%	
O=C(O)CN(CCN(CC(=O)O)CC(=O)O)CCN(CC(=O)O)CC(=O)O	11.5%	
CC/C=C\CCOC(=O)CCCCC	17.6%	
COc1ccccc1OCC(O)COC(N)=O (stereo not given)	9.73% [at 39.1 µM]	
CCOC(=O)C1CC(=O)C(=C(O)C2CC2)C(=O)C1 (stereo not given)	10%	
CCCCNC(=S)NCCCC	13.8%	
CCCCOc1cc(C(=O)NCCN(CC)CC)c2ccccc2n1	16.6% [at 39.1 µM]	
Cc1ncc(CO)c(CN)c1O	-19.2%	
C=Cc1ccccc1		inactive
COc1cc(C)ccc1C(C)C	-18.4%	
Cc1nnc(SCC2=C(C(=O)O)N3C(=O)[C@@H](NC(=O)Cn4cnnn4)[C@H]3SC2)s1	-2.45%	
NCCCN1CCN(CCCN)CC1	11.6%	
CN1[C@@H]2CC[C@H]1CC(OC(=O)c1c[nH]c3ccccc13)C2 (stereo not given in full)	-6.06%	
CC1(C)C(=O)N(Cl)C(=O)N1Br	10.5%	
CCOc1ccc(OCC)c(Cl)c1	15.3%	

SMILES	activity, negative = cytotoxicity	Potency
NC1=NCC2c3ccccc3Cc3ccccc3N12 (stereo not given)	3.37%	
COc1nc(C)nc(NC(=O)NS(=O)(=O)c2ccccc2OCCCl)n1	-4.64%	
CCC(=O)c1ccc2c(c1)N(CCCN(C)C)c1ccccc1S2	8.21%	
O=Cc1ccc(F)c(Br)c1	4.22%	
CCOC(=O)COc1ccc2c(c1)CC(NCC(O)c1cccc(Cl)c1)CC2 (stereo not given)	3.59%	
Clc1cccc(-c2cc(Cl)cc(Cl)c2)c1	-15.1%	
C=CCc1cc(OC)c(O)c(C(=O)NCCO)c1	13.4%	
O=C1CCCCC1C1CCCCC1 (stereo not given)	12.4%	
CC(=O)N(CC(O)CN(C(C)=O)c1c(I)c(C(=O)NCC(O)CO)c(I)c(C(=O)NCC(O)CO)c1I)c1c(I)c(C(=O)NCC(O)CO)c(I)c(C(=O)NCC(O)CO)c1I (stereo not given)	24.9% [at 39.1 µM]	
Cc1cc2nc(N)sc2cc1C	11.6% [at 95.3 µM]	
CN1CCC[C@@H]1Cc1c[nH]c2ccc(CCS(=O)(=O)c3ccccc3)cc12	5.72%	
O=C(O)[C@@H](O)[C@H](O)[C@H](O)[C@@H](O)C(=O)O	-19%	
O=C(O)C(=O)Cc1c[nH]c2ccccc12	5.3%	
CCc1nnc(NS(=O)(=O)c2ccc(N)cc2)s1	10.4%	
CCC1(C)NC(=O)NC1=O (stereo not given)	14.8%	
CC(C)OC(C)C	8.93% [at 95.3 µM]	
CC(C)=CCCC(C)CCOC=O (stereo not given)		54.5 µM (active)
CCCCC(=O)O[C@]1(C(=O)CO)[C@H](C)C[C@H]2[C@@H]3CCC4=CC(=O)C=C[C@]4(C)[C@@]3(F)[C@@H](O)C[C@@]21C	-12.8%	
C1CSCCS1	10%	
CC1(C)S[C@@H]2[C@H](NC(=O)C(C(=O)O)c3ccccc3)C(=O)N2[C@H]1C(=O)O (stereo not given in full)	5.58%	
